# Assay results: PubChem BioAssay AID1259343 (VanderVen Lab, College of Veterinary Medicine, Cornell …, 2017)
# The whole screen tested about 6,200 compounds, of which about 2,900 (47%) were called active. Cut-off read from the data, not from the text of the source: active = inhibition above about 50%; inactive = the rest. So high a share suggests a set chosen from earlier hits. The list shows a part of the results.
# Experiment: Mycobacterium tuberculosis growth inhibition, primary screen (AID 1259343)
# Settings: inhibition: at 10 µM, stronger effect = higher value; outcome: 10 uM
row,SMILES,inhibition
1,Clc1cccc(CSc2ncnc3c2nnn3Cc2ccccc2)c1,-28% (inactive)
2,Cc1ccc(NC(=O)c2cc(C)n(C3CC3)c2C)c(C)c1,12.4% (inactive)
3,Cc1cc(NC(=O)C(C)Oc2ccccc2)n(-c2nc3c(c(=O)[nH]2)CCC3)n1 (stereo not given),100% (active)
4,COC(=O)CCc1nnc(NS(=O)(=O)c2ccc(C)c(C)c2)s1,48.8% (inactive)
5,Cc1oc(-c2ccccc2Cl)cc1CO,35.3% (inactive)
6,O=C(NC(c1ccccc1)c1ccc2ccccc2n1)C1CCN(Cc2ccc(Oc3ccccc3)cc2)CC1 (stereo not given),56.5% (active)
7,N#Cc1ccc(/C=C/C(=O)N2CCN(Cc3ccc(Br)s3)CC2)cc1,28.6% (inactive)
8,Cc1ccc(C)c(-n2nnnc2SCCCC(=O)c2cccs2)c1,-43% (inactive)
9,NNc1ccc2c(Cl)cc(Cl)c(O)c2n1,99.5% (active)
10,Cc1csc2nc(CNc3cccc(C#Cc4cccs4)c3)cc(=O)n12,60.6% (active)
11,c1cc(-c2nc3cc(Oc4ccc5oc(-c6ccncc6)nc5c4)ccc3o2)ccn1,32.7% (inactive)
12,Cc1cccc(N2CCN(C(=O)c3cc(COc4ccc(F)c(F)c4)on3)CC2)n1,52.2% (active)
13,C=CCOc1ccc(/C=N\O)cc1Cl,86.2% (active)
14,O=C(CC1Cc2ccccc2C1)N1CCC2(CCc3ccccc32)C1 (stereo not given),31.8% (inactive)
15,CC(C)(C)c1cc(C(c2ccncc2)N2CCOCC2)cc(C(C)(C)C)c1O (stereo not given),94.5% (active)
16,CC(=NNc1ncnc2sc3c(c12)CCC3)c1cc2ccccc2o1,24.7% (inactive)
17,CN(C)c1cccc(Nc2nccc3c2cc(-c2ccsc2)n3C)c1,63.8% (active)
18,COc1cccc(-c2coc3c(C)c4oc(=O)c(CCC(=O)O)c(C)c4cc23)c1,47% (inactive)
19,Cc1nn(CC(O)COc2ccc3c(c2)CCC3)c(C)c1C (stereo not given),74.7% (active)
20,N#Cc1ccc(OS(=O)(=O)c2cccs2)cc1,51.7% (active)
21,O=C(Nc1ccc(SC2CCCC2)cc1)c1ccc(=O)[nH]c1,53.3% (active)
22,COC(=O)c1ccc(CSC(=S)N(C)C)cc1,82.1% (active)
23,C(=Nn1c(-c2cccs2)csc1=Nc1ccccc1)c1ccccn1,-1.25% (inactive)
24,CC(C)c1ccc2[nH]c3c(c2c1)CCC/C3=N\N=C/c1ccncc1,78.2% (active)
25,O=C(O)COc1ccc2cc(Br)ccc2c1,78.5% (active)

row,SMILES,inhibition
1,Cc1cc(Oc2ccc(C(C)C)cc2)nc(SCc2ccc(F)c(F)c2)n1,-1.84% (inactive)
2,Nc1ccc(F)cc1-c1nc(CCOc2ccccc2)no1,74.1% (active)
3,CC(=O)Oc1ccc2c(=O)c(-c3ccc4c(c3)OCCO4)c(C)oc2c1OC(C)=O,26.1% (inactive)
4,CC(C)Oc1cccc(C(=O)C2CCCN(C(=O)/C=C/c3cccs3)C2)c1 (stereo not given),-2.95% (inactive)
5,Cc1ccnc(Nc2ccc(NCCNC(=O)Nc3cccc(Cl)c3C)nn2)c1,36.1% (inactive)
6,Oc1ccc(Nc2nc(N3CCCC3)c3ccccc3n2)cc1,83.1% (active)
7,Cc1sc(NC(=O)CC(C)(C)CC(=O)Nc2sc(C)c(C)c2C(=O)O)c(C(=O)O)c1C,29.4% (inactive)
8,S=C(NC1Cc2ccccc2C1)N1CCCC1,14.2% (inactive)
9,COc1ccc(OCCCOc2cccc(Cl)c2Cl)cc1,18.8% (inactive)
10,CSc1nc(N2CCCC2)c2cnn(CCNC(=O)c3cccs3)c2n1,9.6% (inactive)
11,CN(C)c1c(Cl)cccc1NC(=O)c1cc(C2CC2)[nH]n1,19.5% (inactive)
12,O=C(NC1CCCCC1)c1ccc(C(F)(F)F)nc1,57.1% (active)
13,Cc1nc2c(OCc3cc(Cl)cc(Cl)c3)cccn2c1N(C)Cc1cccs1,82.7% (active)
14,Cc1ccc(OCCN(C)Cc2nc(COc3ccccc3)no2)cc1,80% (active)
15,CN=c1scc(-c2cccc(Br)c2)n1N=Cc1ccccc1F,-6.53% (inactive)
16,Cc1ccc(OCC(O)Cn2c(C)nc3sc4c(c3c2=O)CCC4)cc1 (stereo not given),64.5% (active)
17,CCCCSc1nnc2c(n1)OC(C)(CC)Nc1ccccc1-2 (stereo not given),-11.3% (inactive)
18,Fc1ccc(Nc2nnc(-c3ccc(Br)s3)o2)c(F)c1,87.9% (active)
19,Cc1ccc(Cl)cc1NCc1cnc(Cl)s1,26.4% (inactive)
20,Cn1cc(C(=O)Nc2ccc(Oc3cccc(C#N)c3)cc2)ccc1=O,23.5% (inactive)
21,COc1cc(NC(=O)CN2CCC(n3ccnc3)C2)ccc1Cl (stereo not given),85.6% (active)
22,O=C(CSC1CCCCC1)NC1CCCC1,-47.7% (inactive)
23,CN(C)C=Nc1nc(-c2ccccc2)c(-c2ccccc2)s1,15.9% (inactive)
24,O=S(c1ccccc1)c1ccc2nnnn2n1 (stereo not given),-44% (inactive)
25,c1ccc2c(c1)CCC(=NNc1nc3ccccc3s1)C2,48.5% (inactive)
